Our source for the log2 fold change values is the supplement of paper PMC10849652.

Targets with a hit are over-represented here; the source holds about 8,800 in all. About 0.5% of all pairs of compound and target were hits. Values without a mark were called inactive.

What all share (experiment): log2 fold change, soluble protein after heating vs DMSO (PISA); higher = thermal stabilisation; K562 lysate, 10 uM; active = over 0.2 and 3.5 SD of the protein, either way, in both replicates (recomputed)
Compound in test [1]: NCC(=O)Nc1ccc(-n2nc(C(F)(F)F)cc2-c2ccc3c(ccc4ccccc43)c2)cc1
The method, boiled down:
(§1)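 K562 pellets were dounce-homogenised in PBS pH 7.4 containing 1 mM MgCl2, and the crude extract, at 1 mg/mL protein, was exposed to 10 μM compound for 30 min. Aliquots were heated for 3 min across 48°C-58°C, pooled, brought to 0.5% NP-40 at 4°C and spun at 21,000xg for 90 min, with the supernatant taken as soluble protein. TMTpro 16plex LC-MS/MS with equalised channel sums quantified that protein. Values are log-two fold changes in thermal stability relative to solvent controls, taken from duplicates.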

Compound in test [2]: O=C(CCCCCCC(=O)Nc1ccccc1)NO [vorinostat]
A digest of the protocol:
as §1

Compound in test [3]: O=C(O)c1ccc2c(c1)nc(Nc1cccc(Cl)c1)c1ccncc12 [silmitasertib]
The method, boiled down: as §1

Compound in test [4]: O=C1NC(=O)C(c2cnc3ccccn23)=C1c1cn2c3c(cc(F)cc13)CN(C(=O)N1CCCCC1)CC2
The method, boiled down: as §1

Compound in test [5]: c1cn2cc(-c3ccc4cn[nH]c4c3)nc(Nc3ccc(N4CCOCC4)cc3)c2n1 [entospletinib]
A digest of the protocol:
as §1

Chain of UniProt Q14103 (Q14103 whole entry, looked up): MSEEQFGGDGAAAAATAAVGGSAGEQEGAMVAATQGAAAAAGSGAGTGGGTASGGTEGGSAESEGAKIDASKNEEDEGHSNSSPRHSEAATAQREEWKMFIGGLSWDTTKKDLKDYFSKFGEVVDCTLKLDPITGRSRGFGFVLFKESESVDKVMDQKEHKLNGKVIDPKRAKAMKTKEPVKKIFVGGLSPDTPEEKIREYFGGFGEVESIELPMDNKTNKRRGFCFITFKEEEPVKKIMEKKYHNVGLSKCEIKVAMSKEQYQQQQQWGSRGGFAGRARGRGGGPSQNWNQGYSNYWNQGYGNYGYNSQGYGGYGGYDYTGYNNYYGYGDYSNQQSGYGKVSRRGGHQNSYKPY
Chain of UniProt P14866 (P14866 whole entry, looked up): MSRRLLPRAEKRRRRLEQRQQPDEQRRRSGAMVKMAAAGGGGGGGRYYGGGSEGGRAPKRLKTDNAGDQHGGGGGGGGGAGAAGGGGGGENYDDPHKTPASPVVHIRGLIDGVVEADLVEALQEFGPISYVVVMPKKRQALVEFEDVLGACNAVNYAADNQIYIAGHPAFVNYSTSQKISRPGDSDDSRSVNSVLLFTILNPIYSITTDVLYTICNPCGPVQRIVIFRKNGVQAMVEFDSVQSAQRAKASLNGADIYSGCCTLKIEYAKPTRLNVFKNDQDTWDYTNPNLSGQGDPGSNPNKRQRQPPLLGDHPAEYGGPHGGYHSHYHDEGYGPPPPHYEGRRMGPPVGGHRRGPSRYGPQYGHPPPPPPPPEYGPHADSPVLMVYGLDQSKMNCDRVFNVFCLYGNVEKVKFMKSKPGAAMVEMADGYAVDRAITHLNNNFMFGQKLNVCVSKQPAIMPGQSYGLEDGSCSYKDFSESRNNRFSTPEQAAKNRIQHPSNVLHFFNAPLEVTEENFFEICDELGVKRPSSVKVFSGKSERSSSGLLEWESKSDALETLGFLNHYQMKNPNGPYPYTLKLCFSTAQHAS
Chain of UniProt Q9BQQ3 (Q9BQQ3 whole entry, looked up): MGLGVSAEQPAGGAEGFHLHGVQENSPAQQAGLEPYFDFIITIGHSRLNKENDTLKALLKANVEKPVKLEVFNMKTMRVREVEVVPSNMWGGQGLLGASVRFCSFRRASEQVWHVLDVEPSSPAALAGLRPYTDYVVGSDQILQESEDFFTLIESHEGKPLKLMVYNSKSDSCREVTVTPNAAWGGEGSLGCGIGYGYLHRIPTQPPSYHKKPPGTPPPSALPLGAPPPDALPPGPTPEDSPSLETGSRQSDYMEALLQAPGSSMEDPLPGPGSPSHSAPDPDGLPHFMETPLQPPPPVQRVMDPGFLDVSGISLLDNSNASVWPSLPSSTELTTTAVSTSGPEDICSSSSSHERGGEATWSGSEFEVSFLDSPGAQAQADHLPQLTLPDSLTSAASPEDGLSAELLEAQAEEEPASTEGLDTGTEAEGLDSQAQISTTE
Chain of UniProt P43250 (P43250 whole entry, looked up): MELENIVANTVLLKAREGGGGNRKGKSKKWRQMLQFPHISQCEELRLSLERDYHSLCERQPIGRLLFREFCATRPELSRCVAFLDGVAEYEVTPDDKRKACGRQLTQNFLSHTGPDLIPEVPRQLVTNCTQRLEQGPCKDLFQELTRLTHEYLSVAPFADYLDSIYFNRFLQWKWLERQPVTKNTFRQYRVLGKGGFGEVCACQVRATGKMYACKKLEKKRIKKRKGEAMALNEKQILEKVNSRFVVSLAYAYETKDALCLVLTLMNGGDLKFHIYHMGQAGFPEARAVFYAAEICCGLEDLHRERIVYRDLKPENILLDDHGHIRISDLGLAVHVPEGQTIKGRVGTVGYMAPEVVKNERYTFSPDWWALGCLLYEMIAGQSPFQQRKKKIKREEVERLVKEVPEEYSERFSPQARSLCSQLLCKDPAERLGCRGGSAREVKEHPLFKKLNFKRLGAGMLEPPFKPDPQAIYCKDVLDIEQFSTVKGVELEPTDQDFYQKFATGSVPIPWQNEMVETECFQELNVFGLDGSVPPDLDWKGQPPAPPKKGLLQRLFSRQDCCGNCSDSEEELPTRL
Chain of UniProt Q6P9B9 (Q6P9B9 whole entry, looked up): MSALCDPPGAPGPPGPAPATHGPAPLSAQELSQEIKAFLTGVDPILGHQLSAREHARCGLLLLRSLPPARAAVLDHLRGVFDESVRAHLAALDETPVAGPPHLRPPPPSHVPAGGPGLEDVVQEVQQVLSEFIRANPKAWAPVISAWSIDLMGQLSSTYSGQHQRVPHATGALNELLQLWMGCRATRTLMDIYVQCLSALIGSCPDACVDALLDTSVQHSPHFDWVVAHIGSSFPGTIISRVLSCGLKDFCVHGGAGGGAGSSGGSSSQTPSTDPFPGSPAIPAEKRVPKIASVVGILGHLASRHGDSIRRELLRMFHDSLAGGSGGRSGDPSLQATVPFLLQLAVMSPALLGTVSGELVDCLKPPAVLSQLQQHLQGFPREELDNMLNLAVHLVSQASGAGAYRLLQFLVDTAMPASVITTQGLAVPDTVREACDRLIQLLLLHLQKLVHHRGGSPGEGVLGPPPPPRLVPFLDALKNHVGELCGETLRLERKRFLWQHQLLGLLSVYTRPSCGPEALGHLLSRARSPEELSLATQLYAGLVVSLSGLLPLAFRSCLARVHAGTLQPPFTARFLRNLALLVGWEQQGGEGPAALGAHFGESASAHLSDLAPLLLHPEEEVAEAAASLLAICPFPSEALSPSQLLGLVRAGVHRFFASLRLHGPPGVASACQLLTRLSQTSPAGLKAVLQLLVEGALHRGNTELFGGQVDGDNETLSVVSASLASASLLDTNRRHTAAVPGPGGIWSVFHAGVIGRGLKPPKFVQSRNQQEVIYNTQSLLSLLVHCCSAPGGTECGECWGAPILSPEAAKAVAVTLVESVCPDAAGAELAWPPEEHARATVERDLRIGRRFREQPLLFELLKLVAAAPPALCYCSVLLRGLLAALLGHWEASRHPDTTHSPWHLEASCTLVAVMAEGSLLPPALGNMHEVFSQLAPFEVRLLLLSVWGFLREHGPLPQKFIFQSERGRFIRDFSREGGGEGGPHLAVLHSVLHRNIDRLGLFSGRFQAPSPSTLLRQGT
Chain of UniProt O15357 (O15357 whole entry, looked up): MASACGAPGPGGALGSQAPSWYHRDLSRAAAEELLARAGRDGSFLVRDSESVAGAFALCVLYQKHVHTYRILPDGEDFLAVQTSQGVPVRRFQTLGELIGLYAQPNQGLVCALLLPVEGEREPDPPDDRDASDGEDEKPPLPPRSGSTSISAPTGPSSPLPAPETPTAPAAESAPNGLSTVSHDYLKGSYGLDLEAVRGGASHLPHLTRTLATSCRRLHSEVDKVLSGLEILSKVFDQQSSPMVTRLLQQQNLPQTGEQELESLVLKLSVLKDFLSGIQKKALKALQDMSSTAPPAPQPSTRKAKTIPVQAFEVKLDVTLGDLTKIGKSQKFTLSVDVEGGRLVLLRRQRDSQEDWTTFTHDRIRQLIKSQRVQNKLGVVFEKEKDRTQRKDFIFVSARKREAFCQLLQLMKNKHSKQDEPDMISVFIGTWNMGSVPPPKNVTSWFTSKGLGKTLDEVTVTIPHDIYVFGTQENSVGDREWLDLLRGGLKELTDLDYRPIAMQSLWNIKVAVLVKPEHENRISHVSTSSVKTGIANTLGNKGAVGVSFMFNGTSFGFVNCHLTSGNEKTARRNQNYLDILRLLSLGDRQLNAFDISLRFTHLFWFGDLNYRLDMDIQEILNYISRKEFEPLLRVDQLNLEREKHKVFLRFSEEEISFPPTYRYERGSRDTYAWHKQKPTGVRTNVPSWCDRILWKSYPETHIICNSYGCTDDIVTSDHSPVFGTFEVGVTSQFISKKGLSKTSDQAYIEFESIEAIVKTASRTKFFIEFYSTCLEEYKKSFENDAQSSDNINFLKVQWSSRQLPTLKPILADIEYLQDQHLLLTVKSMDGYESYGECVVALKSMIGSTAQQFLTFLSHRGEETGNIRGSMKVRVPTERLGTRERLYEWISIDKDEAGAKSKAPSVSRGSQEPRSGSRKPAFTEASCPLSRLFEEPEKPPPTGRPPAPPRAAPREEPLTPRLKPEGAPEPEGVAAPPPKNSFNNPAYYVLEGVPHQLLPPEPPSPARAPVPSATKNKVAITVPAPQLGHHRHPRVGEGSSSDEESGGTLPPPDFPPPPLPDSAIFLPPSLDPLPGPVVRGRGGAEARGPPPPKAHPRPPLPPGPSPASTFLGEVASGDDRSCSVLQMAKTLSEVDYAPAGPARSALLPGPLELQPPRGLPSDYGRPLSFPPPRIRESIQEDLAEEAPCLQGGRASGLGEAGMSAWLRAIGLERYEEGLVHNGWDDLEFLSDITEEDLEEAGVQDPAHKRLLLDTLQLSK
Chain of UniProt P36969 (P36969 whole entry, looked up): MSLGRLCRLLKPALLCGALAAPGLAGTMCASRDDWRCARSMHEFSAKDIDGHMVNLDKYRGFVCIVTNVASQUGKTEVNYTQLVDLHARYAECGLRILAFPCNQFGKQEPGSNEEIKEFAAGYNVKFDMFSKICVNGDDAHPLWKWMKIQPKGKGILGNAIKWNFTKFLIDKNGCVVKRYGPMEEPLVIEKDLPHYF
Chain of UniProt P32780 (P32780 whole entry, looked up): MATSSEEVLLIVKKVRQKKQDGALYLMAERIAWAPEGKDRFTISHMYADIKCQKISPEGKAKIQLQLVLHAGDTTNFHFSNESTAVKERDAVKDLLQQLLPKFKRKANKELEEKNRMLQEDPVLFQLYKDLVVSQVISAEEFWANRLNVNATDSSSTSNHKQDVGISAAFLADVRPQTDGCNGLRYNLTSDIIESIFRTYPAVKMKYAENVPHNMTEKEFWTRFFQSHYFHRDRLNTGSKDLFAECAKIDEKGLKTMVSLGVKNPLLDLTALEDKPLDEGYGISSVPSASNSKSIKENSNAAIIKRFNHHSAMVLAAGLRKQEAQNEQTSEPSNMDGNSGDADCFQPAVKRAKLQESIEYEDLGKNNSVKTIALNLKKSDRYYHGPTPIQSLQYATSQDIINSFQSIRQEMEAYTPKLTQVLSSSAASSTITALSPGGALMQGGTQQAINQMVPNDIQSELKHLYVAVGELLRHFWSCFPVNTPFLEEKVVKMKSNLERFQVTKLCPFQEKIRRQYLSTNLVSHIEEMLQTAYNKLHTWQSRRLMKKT

For GSTM4 (UniProt Q03013), the log2 fold change in test [1] was 0.025; in test [2], 0.015; in test [3], 0.301 (active); in test [4], 0.012; in test [5], -0.03.
Regarding HAUS5 (UniProt O94927), the log2 fold change in test [1] is 0.031; in test [2], -0.416 (active); in test [3], 0.045; in test [4] it was -0.015; in test [5] it was 0.013.
Taken in the same sequence, the figures for GPN2 (UniProt Q9H9Y4) were 0.006, -0.093, 0.009, -0.062 and 0.203.
Taken in the same sequence, the figures for GTF2H1 (UniProt P32780) were -0.019, -0.412 (active), 0, -0.024 and 0.035.
The corresponding values for HNRNPUL1 (UniProt Q9BUJ2) are -0.02, 0.122, 0.012, -0.022 and -0.02.
As to HTT (UniProt P42858), the log2 fold change in test [1] is -0.029; in test [2], -0.331 (active); in test [3], 0.04; in test [4] it was 0; in test [5], -0.042.
The corresponding values for HERC2 (UniProt O95714) are 0.04, -0.006, -0.076, -0.009 and 0.014.
Regarding GLYR1 (UniProt Q49A26), the log2 fold change is -0.006 in test [1]; -0.033 in test [2]; -0.022 in test [3]; -0.007 in test [4]; -0.041 in test [5].
The corresponding values for HNRNPL (UniProt P14866) are 0.005, -0.445 (active), 0.072, 0.028 and 0.007.
Turning to INPPL1 (UniProt O15357), the log2 fold change in test [1] was 0.025; in test [2] it was -0.528 (active); in test [3] it was 0.057; in test [4], 0.017; in test [5], -0.015.
Taken in the same sequence, the figures for IFNGR1 (UniProt P15260) were 0.15, 0.147, -0.006, 0.046 and -0.042.
As to ISY1 isoform 1 (UniProt Q9ULR0), the log2 fold change is -0.163 in test [1]; 0.05 in test [2]; 0.032 in test [3]; -0.01 in test [4]; -0.02 in test [5].
Take GORASP1 (UniProt Q9BQQ3): the log2 fold change in test [1] was -0.041; in test [2] it was -0.01; in test [3], 0.067; in test [4], -0.018; in test [5], -0.09.
Taken in the same sequence, the figures for HMBOX1 isoform 5 (UniProt Q6NT76) were 0.004, 0.093, 0.025, 0.02 and -0.063.
The corresponding values for IGF2BP3 (UniProt O00425) are -0.012, -0.305 (active), 0.025, 0 and 0.006.
As to ISOC2 (UniProt Q96AB3), the log2 fold change is -0.064 in test [1]; 0.304 (active) in test [2]; -0.036 in test [3]; 0 in test [4]; 0.033 in test [5].
Taken in the same sequence, the figures for HNRNPD isoform 3 (UniProt Q14103) were 0.074, 0.078, 0.005, 0.09 and 0.
Taken in the same sequence, the figures for IRF2BP1 (UniProt Q8IU81) were 0.021, -0.4 (active), -0.003, -0.03 and 0.01.
The corresponding values for GSTZ1 (UniProt G3V4T6) are 0.088, 0.167, -0.002, -0.015 and -0.031.
With GPX4 (UniProt P36969), the log2 fold change in test [1] was -0.007; in test [2], -0.306 (active); in test [3] it was 0.017; in test [4], -0.023; in test [5] it was 0.037.
Taken in the same sequence, the figures for INTS5 (UniProt Q6P9B9) were -0.045, -0.56 (active), 0.088, 0.039 and 0.093.
The corresponding values for HADH isoform 2 (UniProt Q16836) are 0, -0.029, 0.005, 0.006 and 0.022.
In the case of GRK6 isoform 2 (UniProt P43250), the log2 fold change in test [1] was 0.001; in test [2], -0.227; in test [3] it was 0.48 (active); in test [4], -0.012; in test [5], -0.123.
Consider GLB1 (UniProt P16278), for which the log2 fold change in test [1] was 0.003; in test [2], -0.013; in test [3], -0.03; in test [4], -0.043; in test [5], -0.018.
Taken in the same sequence, the figures for IL18R1 (UniProt Q13478) were -0.246, 0.198, -0.33, 0.075 and -0.084.
